In PubChem BioAssay AID1159580 (chemical genetic matrix, 2015):
Among all 5,500 compounds or so, about 2,000 (36%) were called active. Roughly 18% stayed inconclusive and do not appear here. Rule as the data show it: active = normalized growth mostly below about 0.91 (no sharp cut-off); inconclusive = no clear call, values can overlap the other calls; inactive = mostly above about 0.92. This is one part of the list.

Experiment: chemical genetic growth profiling, strain panel (AID 1159580);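 also: tested at 20 µM; growth read once vehicle control cultures reached saturation at 30 °C; 1 = growth at the plate median or of vehicle wells; lower values mean less growth of the strain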
Details: growth OD

Measured: normalized growth

COc1cc2ccc(=O)oc2c2ccoc12
inactive: S. cerevisiae deletion strains, locus YJR066W, strain TOR1, stronger effect = lower value 0.965 | S. cerevisiae deletion strains, locus YKL009W, strain mrt4, stronger effect = lower value 0.902 | S. cerevisiae deletion strains, locus YKL068W, stronger effect = lower value 0.999 | S. cerevisiae deletion strains, locus YKL085W, strain MDH1 (second series), stronger effect = lower value 0.999 | S. cerevisiae deletion strains, locus YKL085W, strain MDH1, stronger effect = lower value 0.999 | S. cerevisiae deletion strains, locus YKR001C, strain vps1, stronger effect = lower value 0.901 | S. cerevisiae deletion strains, locus YKR026C, strain gcn3, stronger effect = lower value 0.999 | S. cerevisiae deletion strains, locus YKR091W, strain srl3, stronger effect = lower value 0.998 | S. cerevisiae deletion strains, locus YLL026W, stronger effect = lower value 0.982 | S. cerevisiae deletion strains, locus YLL041C, strain sdh2, stronger effect = lower value 0.991 | S. cerevisiae deletion strains, locus YLR039C, strain RIC1, stronger effect = lower value 1.09 | S. cerevisiae deletion strains, locus YLR058C, strain SHM2, stronger effect = lower value 0.987 | S. cerevisiae deletion strains, locus YLR102C, strain apc9, stronger effect = lower value 1.01 | S. cerevisiae deletion strains, locus YLR113W, strain HOG1, stronger effect = lower value 1.09 | S. cerevisiae deletion strains, locus YLR262C, strain YPT6 (second series), stronger effect = lower value 0.948 | S. cerevisiae deletion strains, locus YLR262C, strain YPT6, stronger effect = lower value 1.06 | S. cerevisiae deletion strains, locus YLR268W, strain sec22, stronger effect = lower value 0.97 | S. cerevisiae deletion strains, locus YLR342W, strain FKS1, stronger effect = lower value 1.01 | S. cerevisiae deletion strains, locus YLR370C, strain arc18, stronger effect = lower value 0.982 | S. cerevisiae deletion strains, locus YLR371W, strain rom2, stronger effect = lower value 0.947 | S. cerevisiae deletion strains, locus YLR384C, strain iki3, stronger effect = lower value 0.986 | S. cerevisiae deletion strains, locus YLR418C, strain cdc73, stronger effect = lower value 0.918 | S. cerevisiae deletion strains, locus YML016C, strain PPZ1, stronger effect = lower value 0.991 | S. cerevisiae deletion strains, locus YML124C, strain tub3, stronger effect = lower value 1 | S. cerevisiae deletion strains, locus YMR058W, strain fet3, stronger effect = lower value 0.941 | S. cerevisiae deletion strains, locus YMR078C, strain ctf18, stronger effect = lower value 0.977 | S. cerevisiae deletion strains, locus YMR125W, strain sto1, stronger effect = lower value 1.02 | S. cerevisiae deletion strains, locus YMR129W, stronger effect = lower value 0.971 | S. cerevisiae deletion strains, locus YMR205C, strain PFK2, stronger effect = lower value 0.993 | S. cerevisiae deletion strains, locus YMR223W, strain ubp8, stronger effect = lower value 0.937 | S. cerevisiae deletion strains, locus YMR231W, strain pep5, stronger effect = lower value 0.98 | S. cerevisiae deletion strains, locus YMR263W, strain SAP30, stronger effect = lower value 0.976 | S. cerevisiae deletion strains, locus YMR307W, strain GAS1, stronger effect = lower value 1.09 | S. cerevisiae deletion strains, locus YNL067W, strain RPL9B, stronger effect = lower value 0.977 | S. cerevisiae deletion strains, locus YNL128W, strain TEP1, stronger effect = lower value 0.871 | S. cerevisiae deletion strains, locus YNL183C, strain NPR1, stronger effect = lower value 0.977 | S. cerevisiae deletion strains, locus YNL233W, strain BNI4, stronger effect = lower value 0.982 | S. cerevisiae deletion strains, locus YNL271C, strain bni1, stronger effect = lower value 0.956 | S. cerevisiae deletion strains, locus YNL298W, strain CLA4, stronger effect = lower value 0.954 | S. cerevisiae deletion strains, locus YNL307C, strain MCK1, stronger effect = lower value 1.01 | S. cerevisiae deletion strains, locus YNR049C, strain mso1, stronger effect = lower value 1.02 | S. cerevisiae deletion strains, locus YNR052C, strain pop2, stronger effect = lower value 0.925 | S. cerevisiae deletion strains, locus YOL012C, strain htz1 0.781 | S. cerevisiae deletion strains, locus YOL147C, strain pex11, stronger effect = lower value 0.981 | S. cerevisiae deletion strains, locus YOR061W, strain CKA2, stronger effect = lower value 1 | S. cerevisiae deletion strains, locus YOR069W, strain VPS5, stronger effect = lower value 0.988 | S. cerevisiae deletion strains, locus YOR070C, strain gyp1, stronger effect = lower value 0.966 | S. cerevisiae deletion strains, locus YOR136W, strain idh2, stronger effect = lower value 0.971 | S. cerevisiae deletion strains, locus YOR144C, strain elg1, stronger effect = lower value 0.986 | S. cerevisiae deletion strains, locus YOR184W, strain ser1, stronger effect = lower value 0.994 | S. cerevisiae deletion strains, locus YOR231W, strain MKK1, stronger effect = lower value 0.991 | S. cerevisiae deletion strains, locus YOR265W, strain rbl2, stronger effect = lower value 0.952 | S. cerevisiae deletion strains, locus YOR270C, strain vph1, stronger effect = lower value 0.814 | S. cerevisiae deletion strains, locus YOR316C, strain cot1, stronger effect = lower value 0.981 | S. cerevisiae deletion strains, locus YPL240C, strain hsp82, stronger effect = lower value 0.965 | S. cerevisiae deletion strains, locus YPL241C, strain CIN2, stronger effect = lower value 0.997 | S. cerevisiae deletion strains, locus YPL256C, strain CLN2, stronger effect = lower value 1.06 | S. cerevisiae deletion strains, locus YPR119W, strain clb2, stronger effect = lower value 0.99 | S. cerevisiae deletion strains, locus YPR141C, strain kar3, stronger effect = lower value 1 | S. cerevisiae deletion strains, locus YPR167C, strain met16, stronger effect = lower value 0.97 | S. cerevisiae deletion strains, strain wtn01, stronger effect = lower value 0.969 | S. cerevisiae strains, strain wild type, stronger effect = lower value 1.02
active: S. cerevisiae deletion strains, locus YKL160W, strain elf1, stronger effect = lower value 0.894 | S. cerevisiae deletion strains, locus YLL001W, strain dnm1, stronger effect = lower value 0.87 | S. cerevisiae deletion strains, locus YLR027C, strain aat2, stronger effect = lower value 0.911 | S. cerevisiae deletion strains, locus YLR221C, strain rsa3, stronger effect = lower value 0.873 | S. cerevisiae deletion strains, locus YLR258W, strain gsy2, stronger effect = lower value 0.87 | S. cerevisiae deletion strains, locus YLR320W, strain mms22, stronger effect = lower value 0.752 | S. cerevisiae deletion strains, locus YLR357W, strain rsc2, stronger effect = lower value 1.16 [resistant] | S. cerevisiae deletion strains, locus YML032C, strain rad52, stronger effect = lower value 0.737 | S. cerevisiae deletion strains, locus YML120C, strain ndi1, stronger effect = lower value 0.844 | S. cerevisiae deletion strains, locus YNL071W, strain lat1, stronger effect = lower value 0.913 | S. cerevisiae deletion strains, locus YNL209W, strain ssb2, stronger effect = lower value 0.919 | S. cerevisiae deletion strains, locus YNL248C, strain rpa49, stronger effect = lower value 0.458 | S. cerevisiae deletion strains, locus YNL250W, strain rad50, stronger effect = lower value 0.856 | S. cerevisiae deletion strains, locus YNL322C, strain KRE1 (second series), stronger effect = lower value 0.793 | S. cerevisiae deletion strains, locus YOR001W, strain rrp6, stronger effect = lower value 0.732 | S. cerevisiae deletion strains, locus YOR080W, strain dia2, stronger effect = lower value 0.891 | S. cerevisiae deletion strains, locus YOR083W, strain WHI5, stronger effect = lower value 0.801 | S. cerevisiae deletion strains, locus YOR106W, strain vam3, stronger effect = lower value 0.755 | S. cerevisiae deletion strains, locus YOR290C, strain snf2, stronger effect = lower value 0.821 | S. cerevisiae deletion strains, locus YPL051W, strain arl3, stronger effect = lower value 0.863 | S. cerevisiae deletion strains, locus YPL078C, strain atp4, stronger effect = lower value 0.858 | S. cerevisiae deletion strains, locus YPL106C, strain sse1, stronger effect = lower value 0.748 | S. cerevisiae deletion strains, locus YPR163C, strain tif3, stronger effect = lower value 0.884
